This is a sample that favours compounds with a hit; in the whole collection about 13% have one here.
Pf growth 96h: inhibits malaria parasite growth, 96 h; P. falciparum luciferase reporter growth, 96 h; Potency, µM (top dose mostly 28.7 µM), usual class: inhibitors; actives 6.9% (n = 320,000); AID 504834
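Delayed-death screen, second-generation endpoint: infected erythrocytes, 2% hematocrit, 0.05% parasitemia final; 96 hours at 37 C, 5% CO2; luciferase detection reagent; luminescence decrease equals reduced growth.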
HCMV inh: blocks human cytomegalovirus replication. HFF cells, HCMV-luciferase reporter, 72 h; hits give low values. activity change, negative = inhibition, % at 57.5 µM. actives 4.5% (n = 410,000); in the data active = activity change below about -60%; inconclusive = no clear call, values can overlap the other calls; inactive = above about -39%
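Cell-based, HFFs, 1000 cells/well, 16 h 37C; cpds in DMSO + HCMV-luc, MOI 1 PFU/cell; 72 h 37C; OneGlo luminescence after 5 min RT; norm. to buffer vs Salinomycin 10uM.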
Pf growth 48h: P. falciparum growth inhibition at 48 hours (one generation); P. falciparum luciferase growth in erythrocytes, 48 h; Potency, µM (series often up to 28.7 µM), hits mostly inhibitors; actives 5.9% (n = 310,000); AID 504832
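Read-out is firefly luciferase luminescence from an integrated reporter in P. falciparum, so falling signal marks reduced parasite growth. Infected erythrocytes were at 2% hematocrit and 0.1% parasitemia (final) in Albumax-supplemented RPMI 1640.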
HCV inhibitor: blocks hepatitis C virus. Huh7.5.1 HCVcc-Cre infection, luciferase reporter, 44 h. Potency, µM (doses to about 41.8 µM), most hits filed as inhibitors. actives 3.4% (n = 340,000)
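HCVcc-Cre virus at an moi near 0.5 was added right after compound to cells cultured 4 h from seeding (1,000 cells/well). Luciferase activity was determined 44 h later, 15 min after substrate addition at RT.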
Hits are given with their value; ! = repeats disagree; [ ] = remark or other dose. Unless noted, calls come from the whole dose curve; as a rule, active = well fitted inhibition curve with a large enough effect; inconclusive = small, poorly fitted or top-dose-only effect, or another doubt; inactive = no such curve, though single readings can be large or run the other way.

COc1ccc(N2CCN(S(=O)(=O)c3c(C)noc3/C=C/N(C)C)CC2)cc1 was read as Pf growth 96h inconclusive, HCMV inh inactive, Pf growth 48h inactive and HCV inhibitor inactive.
For O=C(NNC(=O)c1ccc(Cl)c(Cl)c1)c1ccncc1 the results were HCMV inh inactive and HCV inhibitor inactive.
Cn1cc(C(=O)N2CCN(c3cccc(Cl)c3)CC2)c(=O)c2cc(S(=O)(=O)N3CCOCC3)ccc21 was read as Pf growth 96h 12µM, HCMV inh inconclusive, Pf growth 48h inactive and HCV inhibitor inactive.
Screening CCC(=O)c1ccc(OCC(=O)Nc2cc(S(=O)(=O)N3CCCCC3)ccc2N2CCN(CC)CC2)cc1 returned Pf growth 96h 9.28µM, HCMV inh inactive, Pf growth 48h inconclusive and HCV inhibitor inconclusive.
For O=C(CCC(=O)c1ccc(Cl)cc1)OCC(=O)c1ccccc1 the results were Pf growth 96h inconclusive, HCMV inh -64.8, Pf growth 48h inactive and HCV inhibitor inconclusive.
For Cc1ccc2c(c1)C(c1ccc(F)cc1)N(C(=O)c1cccc(C(F)(F)F)c1)CC(=O)N2 (centres undefined) the results were HCMV inh -107.
For O=C(O)c1ccc(OCCOc2ccccc2)cc1 the results were Pf growth 96h inactive, HCMV inh inactive, Pf growth 48h inactive and HCV inhibitor inactive.
For Cc1csc(NC(=O)c2c(-c3c(F)cccc3Cl)noc2C)n1 the results were Pf growth 96h inconclusive, HCMV inh inactive, Pf growth 48h 12µM and HCV inhibitor inconclusive.
`Cc1cc(NC(=O)CSc2nnc(-c3ccco3)n2C)no1` gave Pf growth 96h inactive, HCMV inh -60, Pf growth 48h inconclusive and HCV inhibitor inactive.
Screening CCOC(=O)c1[nH]c2ccc(C)cc2c1NC(=O)CN1CCCCC1 returned Pf growth 96h inactive, HCMV inh inactive, Pf growth 48h inconclusive and HCV inhibitor inconclusive.
Screening Cc1ccc(Cl)cc1N1CCN(C(=O)Cn2c(-c3cccs3)cc3cc(F)ccc32)CC1 returned HCMV inh inactive.
For Cc1ccc2nc3sc(C(=O)N4CCCc5ccccc54)c(N)c3cc2c1 the results were Pf growth 96h inconclusive, HCMV inh -90, Pf growth 48h inconclusive and HCV inhibitor inconclusive.
`C=C(Cl)COc1ccc2c(CC)cc(=O)oc2c1` gave HCMV inh inactive, Pf growth 48h inactive and HCV inhibitor 8.9µM.
`COc1ccc(Nc2c(-c3ccc(OC)cc3)nc3cnccn23)cc1` gave Pf growth 96h inactive, HCMV inh inactive, Pf growth 48h inconclusive and HCV inhibitor inactive.
`CCCS(=O)(=O)NCCc1csc2nc(-c3ccc(C)cc3)nn12` gave HCMV inh inactive.
For CCOc1ccc(NC2=C(OC)C(=O)c3ccccc3C2=O)cc1 the results were Pf growth 96h 1.2µM, HCMV inh inactive, Pf growth 48h 1.2µM and HCV inhibitor inconclusive.
CCOC(=O)c1ccccc1NC(=O)CSc1cccc[n+]1[O-] was read as Pf growth 96h inconclusive, HCMV inh inactive, Pf growth 48h inconclusive and HCV inhibitor inactive.
Screening CC(=O)c1ccc(NC(=O)NCCc2c[nH]c3ccccc23)cc1 returned HCMV inh inactive.
O=C(CNc1cccc(S(=O)(=O)N2CCCC2)c1)Nc1cccc(F)c1 was read as Pf growth 96h 10µM, HCMV inh inactive, Pf growth 48h 3.7µM and HCV inhibitor inactive.
Screening Cc1nnc(C)n1/N=C/c1ccc(O)cc1 returned Pf growth 96h inactive, HCMV inh inactive, Pf growth 48h inconclusive and HCV inhibitor inactive.
For Cc1nc(Oc2ccccc2)c2oc3ccccc3c2n1 the results were Pf growth 96h inactive, HCMV inh inconclusive and HCV inhibitor inconclusive.
For S=c1nc(SCc2ccccc2)[nH]c2ccccc12 the results were Pf growth 96h 1.7µM, HCMV inh inconclusive, Pf growth 48h inactive and HCV inhibitor inactive.
Screening CCC(C(=O)Nc1ccccc1F)n1nc(C)c2c(C)n(-c3ccccc3)nc2c1=O (centres undefined) returned Pf growth 96h 15µM, HCMV inh inconclusive, Pf growth 48h inconclusive and HCV inhibitor inactive.
Screening CCCC(=O)Oc1ccc(N(C(=O)CCC)S(=O)(=O)c2cccs2)cc1 returned Pf growth 96h inactive, HCMV inh inactive, Pf growth 48h inactive and HCV inhibitor inactive.
`O=c1oc(-c2ccccc2NS(=O)(=O)c2ccc3ccccc3c2)nc2ccccc12` gave Pf growth 96h 10.4µM, HCMV inh inactive, Pf growth 48h inactive and HCV inhibitor inactive.
Screening Cc1cc(=O)oc2c(C)c(OCC(=O)N3CCN(c4ccc(F)cc4)CC3)ccc12 returned Pf growth 96h inactive, HCMV inh inactive, Pf growth 48h inactive and HCV inhibitor inconclusive.
For COc1ccc(/C=C2\SC(=S)N(CCC(=O)N3CCOCC3)C2=O)cc1 the results were Pf growth 96h inconclusive, HCMV inh inactive, Pf growth 48h inconclusive and HCV inhibitor inactive.
Screening O=C(Nc1ccc(Oc2ccccc2)cc1)C1CCN(S(=O)(=O)c2ccccc2)CC1 returned HCMV inh -82.
`CC(C)Sc1cc(N2CCCC2)nc(-c2ccccc2)n1` gave Pf growth 96h inconclusive, HCMV inh inactive, Pf growth 48h inconclusive and HCV inhibitor inconclusive.
CC1(C)[C@@H]2CC[C@]1(C)[C@@H](OC(=O)CSC#N)C2 was read as Pf growth 96h inactive and Pf growth 48h inactive.
`Clc1ccc(NCc2nnc3n2CCCCC3)cc1` gave HCMV inh -99, Pf growth 48h inactive and HCV inhibitor inactive.
`Cc1ncc(C23CC4CC(CC(C4)C2)C3)[nH]1` gave Pf growth 96h inactive, HCMV inh inactive, Pf growth 48h inactive and HCV inhibitor inactive.
For COc1cccc(OCc2cc(C(=O)N(C)CCOc3ccc(C)cc3)no2)c1 the results were Pf growth 96h inconclusive, HCMV inh inactive, Pf growth 48h inactive and HCV inhibitor 11µM.
COc1cc(N=Nc2cccc(S(N)(=O)=O)c2)c2ccccc2c1N was read as Pf growth 96h 2.9µM, HCMV inh -66, Pf growth 48h 4.1µM and HCV inhibitor inconclusive.
`Cc1ccc(S(=O)(=O)N2CCC(C(=O)Nc3ccc(S(=O)(=O)N4CCCC4)cc3)CC2)cc1C` gave Pf growth 96h inconclusive, HCMV inh inactive, Pf growth 48h 12µM and HCV inhibitor inconclusive.
Screening COc1ccc2[nH]cc(/C=C/C(=O)c3ccccc3)c2c1 returned Pf growth 96h inactive, HCMV inh inactive, Pf growth 48h inactive and HCV inhibitor 10µM.
`Cc1ccc(-n2ncc(C(=O)NCCN3CCN(C)CC3)c2C2CCN(C(=O)OC(C)(C)C)CC2)c(C)c1` gave HCMV inh inactive.
`Nc1ncnc2c1ncn2[C@@H]1O[C@H](COP(=O)(O)O)[C@@H](O)[C@H]1O` gave Pf growth 96h inconclusive, HCMV inh inactive, Pf growth 48h inactive and HCV inhibitor 0.56µM.
Screening CC1=C(C(=O)Nc2ccccc2)C(c2cccc(Cl)c2)n2nc(SCC(=O)c3ccc(C)cc3)nc2N1 (centres undefined) returned HCMV inh inactive.
`CCOC(=O)c1ccc(N2C(=O)c3n[nH]c(-c4ccco4)c3C2c2cccc(OC)c2)cc1` (centres undefined) gave HCMV inh inactive.

Bioassay records (PubChem BioAssay)
